For test [1], the target named is Calcium and integrin-binding protein 1 (Homo sapiens) (UniProt Q99828). Kind of test: Confirmatory qHTS for Identification of Calcium Integrin Binding Protein 1 (CIB1) Competitor (AID 1508617). Further: on the % scale 0 is the no-effect control and ±100 the full control effect; nearly all actives have a fitted effect of over 65% in size. The procedure, abridged:
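Compounds at up to 114 uM final met 1 uM GST-tagged CIB1 for 15 min at room temperature (HEPES pH 7.4, 5 mM CaCl2). FITC-labelled alphaIIb peptide, 100 nM, added; polarization read after 15 min more.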

For test [2] the target is unchanged. Nature of the test: Validation qHTS for Identification of Calcium Integrin Binding protein 1 (CIB1) Competitor (AID 1508618). Further: on the % scale 0 is the no-effect control and ±100 the full control effect. The procedure, abridged:
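CIB1-GST (1 uM final) incubated 15 min at room temperature with compounds (up to 114 uM), then FITC-labelled alphaIIb peptide (100 nM) added. FP read (Ex 480/Em 540) after 15 min, pH 7.4 buffer containing 5 mM CaCl2.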

Test [3] has the same target. Nature of the test: Primary qHTS for Identification of Calcium Integrin Binding Protein 1 (CIB1) Competitor (AID 1508620). Further: potency means the concentration at half of the fitted maximal effect. The essentials: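 CIB1-GST (1 uM final) and compound incubated 15 min at room temperature before adding FITC-alphaIIb peptide tracer (100 nM final). Competition for binding read by fluorescence polarization (ex 480, em 540) after another 15 min at room temperature.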
For orientation: Quantitative high-throughput screening tests each substance at several concentrations.

Test [4] is described as follows: Primary qHTS for small molecule stabilizers of the endoplasmic reticulum resident proteome: Secreted ER Calcium Modulated Protein (SERCaMP) assay (AID 1508630). Further: on the % scale 0 is the no-effect control and ±100 the full control effect. The essentials: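 The SH-SY5Y reporter protocol was run at 3 concentrations up to 38.3 uM (primary) or 11 concentrations (follow-up): 16 h compound, 100 nM thapsigargin for 4 h, then extracellular luciferase luminescence.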

The target of test [5] is Cytochrome P450 2D6 (Homo sapiens) (UniProt P10635). Kind of test: Cytochrome P450 family 2 subfamily D member 6 (CYP2D6) small molecule antagonists: luciferase biochemical (cell-free) qHTS assay (AID 1645840; active means well fitted curve in the direction sought with a large enough effect in the repeat runs; an effect the other way counts as inactive or inconclusive; further: nearly all actives have a fitted effect of over 55% in size; further: potency means the concentration at half of the fitted maximal effect). The essentials: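 P450-Glo CYP2D6 system: proluciferin substrate converted by enzyme to luciferin, read by luminescence proportional to activity. Enzyme-substrate mix with compound 10 min at room temperature, then NADPH regeneration 1 h before detection reagent.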

Another test deals with Papain (Carica papaya) (UniProt P00784). Kind of test: Primary qHTS assay for inhibitors of the protease papain (AID 1645873).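 Further: papain turnover of Z-FR-AMC read as the AMC fluorescence gain over 10 min; series mostly up to about 50 µM; on the % scale 0 is the no-effect control and ±100 the full control effect.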
Test [6] is described as follows: Primary qHTS for inhibitors of nuclear receptor binding SET domain protein 2 (NSD2) in an isogenic RCH-ACV NSD2 p.E1099K mutant (9B) (AID 1645876). Further: nearly all actives have a fitted effect of over 70% in size. Further: potency means the concentration at half of the fitted maximal effect.
Test [7] is described as follows: Primary qHTS for inhibitors of nuclear receptor binding SET domain protein 2 (NSD2) in an RCH-ACV wild type WT cells (2C) (AID 1645877). Further: nearly all actives have a fitted effect of over 70% in size. Further: potency means the concentration at half of the fitted maximal effect.
Test [8] in a line: Counterscreen qHTS for small molecule stabilizers of the endoplasmic reticulum resident proteome: GLuc-NoTag assay (AID 1508627). Further: potency means the concentration at half of the fitted maximal effect.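 On activity change, negative = inhibition: SH-SY5Y cells given compound then 100 nM thapsigargin to empty ER calcium; series mostly up to about 76 µM; 0% = thapsigargin alone and -100% = DMSO vehicle control.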 The procedure, abridged: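 Counterscreen line: SH-SY5Y-GLuc-NoTag cells, treated with compound 19 hr before a 4 hr, 100 nM thapsigargin calcium depletion. Secreted Gaussia luciferase in the medium was measured by luminescence after coelenterazine was added (0.07x final), with cells unlysed.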

The nature of test [9]: Confirmatory qHTS for small molecule stabilizers of the endoplasmic reticulum resident proteome: Secreted ER Calcium Modulated Protein (SERCaMP) assay (AID 1508628). Further: potency means the concentration at half of the fitted maximal effect; nearly all actives have a fitted effect of over 40% in size. The procedure, abridged:
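GLuc-SERCaMP-expressing SH-SY5Y cells, pretreated 16 h with compound, are challenged with thapsigargin to empty ER calcium stores; after 4 h, coelenterazine is added directly to the medium and luminescence is imaged.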

Test [10] can be described thus: Cell Viability qHTS for small molecule stabilizers of the endoplasmic reticulum resident proteome (AID 1508629).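 Further: human SH-SY5Y neuroblastoma cells carrying the GLuc-SERCaMP reporter; compound exposure about 46 h in total before the viability read; on the % scale 0 is the no-effect control and ±100 the full control effect.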 As to conditions: cell viability counter-screen, 100 nM thapsigargin for final 4 h.
Test [11] in a line: A High-Content qHTS Against Drug Library for the Identification of Small Molecules that Inhibit DYT1 Early Onset Primary Dystonia-Associated Cell Pathology (AID 1645839; calls by dose curve; further: series mostly up to about 46 µM). The procedure, abridged: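 High-content imaging quantified EGFP-TorsinA mislocalization in HEK293-derived cells inducibly expressing DYT1 mutant torsinA, after 48 h exposure to compound given together with tetracycline induction. Cell count served as a toxicity channel alongside %pathology.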

Test [12] has as its target Cytochrome P450 2C9 (Homo sapiens) (UniProt P11712). Nature of the test: Cytochrome P450 family 2 subfamily C member 9 (CYP2C9) small molecule antagonists: luciferase biochemical (cell-free) qHTS assay (AID 1645842; active means well fitted curve in the direction sought with a large enough effect in the repeat runs; an effect the other way counts as inactive or inconclusive; further: nearly all actives have a fitted effect of over 55% in size; further: potency means the concentration at half of the fitted maximal effect). The procedure, abridged:
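P450-Glo CYP2C9 system: proluciferin substrate with enzyme in mix containing 0.4% BSA, 10 min at room temperature, then NADPH regeneration solution added and incubated 1 h at 37C. Detection reagent stopped reaction; luminescence read after 20 min as RLU.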

“And” between values parts separate entries of the source, which are not always exact repeats. Equal values may be shown once. Records with an inconclusive call do not appear. A number with no mark means an inactive call. The source made the active and inactive calls. Unless noted, the call rests on the fitted dose curve; in most records, active means well fitted curve in the direction sought with a large enough effect; inconclusive means small, poorly fitted or top-dose-only effect, or another doubt; inactive means no such curve, though single readings can be large; an effect the other way counts as inactive or inconclusive.

Papain (Carica papaya), sequence (P00784 whole entry, looked up, the tested form may be a part): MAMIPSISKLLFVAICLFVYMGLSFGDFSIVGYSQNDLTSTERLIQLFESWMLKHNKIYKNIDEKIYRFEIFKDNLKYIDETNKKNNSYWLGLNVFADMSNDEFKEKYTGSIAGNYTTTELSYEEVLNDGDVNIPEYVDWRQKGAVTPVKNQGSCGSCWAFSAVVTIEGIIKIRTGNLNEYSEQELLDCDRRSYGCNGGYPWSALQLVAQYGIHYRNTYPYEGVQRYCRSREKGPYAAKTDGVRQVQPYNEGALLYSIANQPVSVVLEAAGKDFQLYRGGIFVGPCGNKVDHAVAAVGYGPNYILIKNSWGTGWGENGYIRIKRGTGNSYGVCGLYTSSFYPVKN
Calcium and integrin-binding protein 1 (Homo sapiens), sequence (Q99828 whole entry, looked up): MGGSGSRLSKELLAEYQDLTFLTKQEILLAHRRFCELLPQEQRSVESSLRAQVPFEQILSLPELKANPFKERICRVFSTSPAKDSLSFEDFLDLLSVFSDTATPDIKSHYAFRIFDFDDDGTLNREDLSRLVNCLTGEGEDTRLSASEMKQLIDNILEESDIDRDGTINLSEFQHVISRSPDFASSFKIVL
Cytochrome P450 2D6 (Homo sapiens), sequence (P10635 whole entry, looked up): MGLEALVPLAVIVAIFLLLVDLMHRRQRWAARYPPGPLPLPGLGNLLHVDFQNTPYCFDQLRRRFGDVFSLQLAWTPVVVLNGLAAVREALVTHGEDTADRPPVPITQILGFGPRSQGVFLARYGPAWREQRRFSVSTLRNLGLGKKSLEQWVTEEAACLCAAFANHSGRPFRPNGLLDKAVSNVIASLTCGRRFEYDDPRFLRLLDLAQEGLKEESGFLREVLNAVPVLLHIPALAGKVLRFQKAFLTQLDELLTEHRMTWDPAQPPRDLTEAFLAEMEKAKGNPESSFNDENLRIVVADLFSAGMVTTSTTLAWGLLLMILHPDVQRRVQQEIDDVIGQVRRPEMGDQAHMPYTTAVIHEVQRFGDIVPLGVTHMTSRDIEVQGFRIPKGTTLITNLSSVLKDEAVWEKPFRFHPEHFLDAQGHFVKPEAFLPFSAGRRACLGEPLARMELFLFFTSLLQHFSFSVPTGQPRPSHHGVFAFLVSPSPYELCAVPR
Cytochrome P450 2C9 (Homo sapiens), sequence (P11712 whole entry, looked up): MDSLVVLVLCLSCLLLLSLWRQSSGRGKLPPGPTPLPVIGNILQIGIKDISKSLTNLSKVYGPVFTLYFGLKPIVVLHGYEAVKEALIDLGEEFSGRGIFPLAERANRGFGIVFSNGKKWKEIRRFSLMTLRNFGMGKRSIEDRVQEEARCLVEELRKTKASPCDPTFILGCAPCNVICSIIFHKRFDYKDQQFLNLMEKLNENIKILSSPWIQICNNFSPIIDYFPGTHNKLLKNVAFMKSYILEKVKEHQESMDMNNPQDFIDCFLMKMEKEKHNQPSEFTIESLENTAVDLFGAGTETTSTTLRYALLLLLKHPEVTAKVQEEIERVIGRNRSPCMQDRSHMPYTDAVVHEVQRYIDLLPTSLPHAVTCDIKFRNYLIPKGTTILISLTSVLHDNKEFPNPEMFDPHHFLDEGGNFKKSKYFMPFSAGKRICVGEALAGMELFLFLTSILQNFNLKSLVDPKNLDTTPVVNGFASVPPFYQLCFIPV

Turning to `C[n+]1cc2c3c(ccc2c2ccc4cc5c(cc4c21)OCO5)OCO3`, the outcome in [1] and in test [2] was inactive. Moreover, the Potency was 14.1 µM (active) in [3], 6.74 µM (active) in test [5], 0.58 µM (active) in test [6] and 0.411 µM (active) in [7]. In addition, the Potency entry (in test [4]; in the test with Papain (Carica papaya)) was “inactive” throughout.

In the case of `CCc1cccc(N(C)C(N)=Nc2cccc3ccccc23)c1`, the outcome in test [2] was inactive. Also, the Potency entry (in test [3]; with Papain (Carica papaya)) was “inactive” in each case. The Potency is 39.8 µM (active) in test [8], 15.8 µM (active) in test [9] and 0.11 µM (active) in test [5]. In addition, the max response in [10] is -28.6%.

In the case of `CCCCNc1ccc(C(=O)OCCN(C)C)cc1`, in test [2], the result was inactive. The Potency result (in test [3]; in [8]; in test [4]; in test [11]; in the test with Papain (Carica papaya); in test [6]) was “inactive” each time. The Potency entry in test [7] is “inactive”. The max response in test [10] was 13.7% and 3.85% and 11.6%.

Take `CCOC(=O)c1cnc2c(cnn2CC)c1NN=C(C)C`: the result in test [2] was inactive. Also, the Potency result in test [3], in [8], in test [4], in test [11] and in test [5] was “inactive” each time. Also, the max response in test [10] is 4.21%. The Potency in test [12] was 13.8 µM (active).

In the case of `O=C(O)CCCCCCCC(=O)O`, in [2], the outcome was inactive. For the same compound, the Potency result (in test [3]; in test [4]; in [11]; in test [5]; in test [12]; with Papain (Carica papaya)) was “inactive” throughout. Further, the Potency result in test [6] was “inactive”.

Take `CN(C)CC/C=C1\c2ccccc2COc2ccccc21`: the result in [2] was inactive. Moreover, the Potency entry (in test [3]; in test [8]; in test [12]; with Papain (Carica papaya)) was “inactive” throughout. Besides, the Potency in [5] was 1.95 µM (active).

For the compound `C[C@]12CCC(=O)C=C1CC[C@@H]1[C@@H]2CC[C@@]2(C)[C@H]1CC[C@]2(O)C(=O)CO`, the outcome in [2] was inactive. Besides, the Potency entry in test [3], in [4], in test [11], in test [5] and in test [12] was “inactive” in each case.

With `CN1CCN(CC(=O)N2c3ccccc3C(=O)Nc3cccnc32)CC1`, in test [2], the outcome was inactive. In addition, the activity change, negative = inhibition in test [3] was -0.936% [at 12.4 µM]; in test [5], 3.24% [at 4.83 µM]; in [12], 3.44% [at 4.83 µM]. The Potency entry (in test [4]; with Papain (Carica papaya)) was “inactive” throughout. Also, the % pathology change, negative = correction in test [11] is 18.1% [at 4.63 µM].

`CC[N+](C)(C)c1cccc(O)c1`: the outcome in test [2] was inactive. Moreover, the Potency entry (in test [3]; in test [4]; in [11]; in test [5]; in test [12]; with Papain (Carica papaya)) was “inactive” in each case. For the same compound, in test [6], the Potency entry is “inactive”.

`FC(F)(F)c1ccccc1-n1ccnc1`: the outcome in [2] was inactive. In addition, the Potency result in [3], in test [4], in test [11] and in test [6] was “inactive” in each case. Besides, the Potency is 3.47 µM (active) in test [5] and 13.8 µM (active) in test [12].

For `O=C(O)CN(CCOCCOCCN(CC(=O)O)CC(=O)O)CC(=O)O`, the result in test [2] was inactive. In addition, the activity change, negative = inhibition in test [3] is 0.103% [at 1.07 µM]; in test [5], 2.42% [at 0.91 µM]; in test [12] it was 9.82% [at 0.91 µM]. For the same compound, the Potency entry (in [4]; in the test with Papain (Carica papaya)) was “inactive” throughout. Moreover, the % pathology change, negative = correction in [11] is 13.7% [at 0.369 µM]. For the same compound, the activity change, negative = viability loss in test [6] is 5.34% [at 0.588 µM].

`Brc1c(NC2=NCCN2)ccc2nccnc12`: the result in [2] was inactive. The Potency result (in [3]; in [4]; in test [11]; in test [12]; with Papain (Carica papaya); in test [6]) was “inactive” each time. In test [7], the Potency result was “inactive”. Moreover, the Potency in test [5] was 21.9 µM (active).

Take `NC(=O)c1cn(Cc2c(F)cccc2F)nn1`: the result in [2] was inactive. Moreover, the Potency result (in test [3]; in test [4]; in [11]; in test [5]; in test [12]; with Papain (Carica papaya)) was “inactive” throughout. Besides, the Potency entry in test [6] and in test [7] was “inactive” throughout.

The values are drawn from PubChem BioAssay (NCATS).
